According to the supplement of paper PMC12067093, “Discovery and optimisation of a covalent ligand for TRIM25 and its application to targeted protein ubiquitination” (Chemical Science, 2025):
About 21,000 targets were measured; listed, in parts, are those with the largest changes and a random draw of the rest.

Each target was assayed with CC1Cc2ccccc2N1C(=O)C1CCCN(C1)C(=O)CCl (mixture of isomers) [TRIM25 ligand 11 (diastereomer mixture)] (assay: probe-labelled cysteine peptide fold change vs DMSO (competition) (log2 fold change); higher = less target engagement (more negative = stronger competition)). Details: 10 µM; THP-1; incubation time: 4 h.
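Further: competitive chemoproteomic profiling in live THP-1 cells with an iodoacetamide desthiobiotin (IA-DTB) probe, comparing probe-labelled peptide intensities in compound-treated cells against DMSO-treated controls.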

Chain of UniProt Q5T4S7 (Q5T4S7 whole entry, looked up): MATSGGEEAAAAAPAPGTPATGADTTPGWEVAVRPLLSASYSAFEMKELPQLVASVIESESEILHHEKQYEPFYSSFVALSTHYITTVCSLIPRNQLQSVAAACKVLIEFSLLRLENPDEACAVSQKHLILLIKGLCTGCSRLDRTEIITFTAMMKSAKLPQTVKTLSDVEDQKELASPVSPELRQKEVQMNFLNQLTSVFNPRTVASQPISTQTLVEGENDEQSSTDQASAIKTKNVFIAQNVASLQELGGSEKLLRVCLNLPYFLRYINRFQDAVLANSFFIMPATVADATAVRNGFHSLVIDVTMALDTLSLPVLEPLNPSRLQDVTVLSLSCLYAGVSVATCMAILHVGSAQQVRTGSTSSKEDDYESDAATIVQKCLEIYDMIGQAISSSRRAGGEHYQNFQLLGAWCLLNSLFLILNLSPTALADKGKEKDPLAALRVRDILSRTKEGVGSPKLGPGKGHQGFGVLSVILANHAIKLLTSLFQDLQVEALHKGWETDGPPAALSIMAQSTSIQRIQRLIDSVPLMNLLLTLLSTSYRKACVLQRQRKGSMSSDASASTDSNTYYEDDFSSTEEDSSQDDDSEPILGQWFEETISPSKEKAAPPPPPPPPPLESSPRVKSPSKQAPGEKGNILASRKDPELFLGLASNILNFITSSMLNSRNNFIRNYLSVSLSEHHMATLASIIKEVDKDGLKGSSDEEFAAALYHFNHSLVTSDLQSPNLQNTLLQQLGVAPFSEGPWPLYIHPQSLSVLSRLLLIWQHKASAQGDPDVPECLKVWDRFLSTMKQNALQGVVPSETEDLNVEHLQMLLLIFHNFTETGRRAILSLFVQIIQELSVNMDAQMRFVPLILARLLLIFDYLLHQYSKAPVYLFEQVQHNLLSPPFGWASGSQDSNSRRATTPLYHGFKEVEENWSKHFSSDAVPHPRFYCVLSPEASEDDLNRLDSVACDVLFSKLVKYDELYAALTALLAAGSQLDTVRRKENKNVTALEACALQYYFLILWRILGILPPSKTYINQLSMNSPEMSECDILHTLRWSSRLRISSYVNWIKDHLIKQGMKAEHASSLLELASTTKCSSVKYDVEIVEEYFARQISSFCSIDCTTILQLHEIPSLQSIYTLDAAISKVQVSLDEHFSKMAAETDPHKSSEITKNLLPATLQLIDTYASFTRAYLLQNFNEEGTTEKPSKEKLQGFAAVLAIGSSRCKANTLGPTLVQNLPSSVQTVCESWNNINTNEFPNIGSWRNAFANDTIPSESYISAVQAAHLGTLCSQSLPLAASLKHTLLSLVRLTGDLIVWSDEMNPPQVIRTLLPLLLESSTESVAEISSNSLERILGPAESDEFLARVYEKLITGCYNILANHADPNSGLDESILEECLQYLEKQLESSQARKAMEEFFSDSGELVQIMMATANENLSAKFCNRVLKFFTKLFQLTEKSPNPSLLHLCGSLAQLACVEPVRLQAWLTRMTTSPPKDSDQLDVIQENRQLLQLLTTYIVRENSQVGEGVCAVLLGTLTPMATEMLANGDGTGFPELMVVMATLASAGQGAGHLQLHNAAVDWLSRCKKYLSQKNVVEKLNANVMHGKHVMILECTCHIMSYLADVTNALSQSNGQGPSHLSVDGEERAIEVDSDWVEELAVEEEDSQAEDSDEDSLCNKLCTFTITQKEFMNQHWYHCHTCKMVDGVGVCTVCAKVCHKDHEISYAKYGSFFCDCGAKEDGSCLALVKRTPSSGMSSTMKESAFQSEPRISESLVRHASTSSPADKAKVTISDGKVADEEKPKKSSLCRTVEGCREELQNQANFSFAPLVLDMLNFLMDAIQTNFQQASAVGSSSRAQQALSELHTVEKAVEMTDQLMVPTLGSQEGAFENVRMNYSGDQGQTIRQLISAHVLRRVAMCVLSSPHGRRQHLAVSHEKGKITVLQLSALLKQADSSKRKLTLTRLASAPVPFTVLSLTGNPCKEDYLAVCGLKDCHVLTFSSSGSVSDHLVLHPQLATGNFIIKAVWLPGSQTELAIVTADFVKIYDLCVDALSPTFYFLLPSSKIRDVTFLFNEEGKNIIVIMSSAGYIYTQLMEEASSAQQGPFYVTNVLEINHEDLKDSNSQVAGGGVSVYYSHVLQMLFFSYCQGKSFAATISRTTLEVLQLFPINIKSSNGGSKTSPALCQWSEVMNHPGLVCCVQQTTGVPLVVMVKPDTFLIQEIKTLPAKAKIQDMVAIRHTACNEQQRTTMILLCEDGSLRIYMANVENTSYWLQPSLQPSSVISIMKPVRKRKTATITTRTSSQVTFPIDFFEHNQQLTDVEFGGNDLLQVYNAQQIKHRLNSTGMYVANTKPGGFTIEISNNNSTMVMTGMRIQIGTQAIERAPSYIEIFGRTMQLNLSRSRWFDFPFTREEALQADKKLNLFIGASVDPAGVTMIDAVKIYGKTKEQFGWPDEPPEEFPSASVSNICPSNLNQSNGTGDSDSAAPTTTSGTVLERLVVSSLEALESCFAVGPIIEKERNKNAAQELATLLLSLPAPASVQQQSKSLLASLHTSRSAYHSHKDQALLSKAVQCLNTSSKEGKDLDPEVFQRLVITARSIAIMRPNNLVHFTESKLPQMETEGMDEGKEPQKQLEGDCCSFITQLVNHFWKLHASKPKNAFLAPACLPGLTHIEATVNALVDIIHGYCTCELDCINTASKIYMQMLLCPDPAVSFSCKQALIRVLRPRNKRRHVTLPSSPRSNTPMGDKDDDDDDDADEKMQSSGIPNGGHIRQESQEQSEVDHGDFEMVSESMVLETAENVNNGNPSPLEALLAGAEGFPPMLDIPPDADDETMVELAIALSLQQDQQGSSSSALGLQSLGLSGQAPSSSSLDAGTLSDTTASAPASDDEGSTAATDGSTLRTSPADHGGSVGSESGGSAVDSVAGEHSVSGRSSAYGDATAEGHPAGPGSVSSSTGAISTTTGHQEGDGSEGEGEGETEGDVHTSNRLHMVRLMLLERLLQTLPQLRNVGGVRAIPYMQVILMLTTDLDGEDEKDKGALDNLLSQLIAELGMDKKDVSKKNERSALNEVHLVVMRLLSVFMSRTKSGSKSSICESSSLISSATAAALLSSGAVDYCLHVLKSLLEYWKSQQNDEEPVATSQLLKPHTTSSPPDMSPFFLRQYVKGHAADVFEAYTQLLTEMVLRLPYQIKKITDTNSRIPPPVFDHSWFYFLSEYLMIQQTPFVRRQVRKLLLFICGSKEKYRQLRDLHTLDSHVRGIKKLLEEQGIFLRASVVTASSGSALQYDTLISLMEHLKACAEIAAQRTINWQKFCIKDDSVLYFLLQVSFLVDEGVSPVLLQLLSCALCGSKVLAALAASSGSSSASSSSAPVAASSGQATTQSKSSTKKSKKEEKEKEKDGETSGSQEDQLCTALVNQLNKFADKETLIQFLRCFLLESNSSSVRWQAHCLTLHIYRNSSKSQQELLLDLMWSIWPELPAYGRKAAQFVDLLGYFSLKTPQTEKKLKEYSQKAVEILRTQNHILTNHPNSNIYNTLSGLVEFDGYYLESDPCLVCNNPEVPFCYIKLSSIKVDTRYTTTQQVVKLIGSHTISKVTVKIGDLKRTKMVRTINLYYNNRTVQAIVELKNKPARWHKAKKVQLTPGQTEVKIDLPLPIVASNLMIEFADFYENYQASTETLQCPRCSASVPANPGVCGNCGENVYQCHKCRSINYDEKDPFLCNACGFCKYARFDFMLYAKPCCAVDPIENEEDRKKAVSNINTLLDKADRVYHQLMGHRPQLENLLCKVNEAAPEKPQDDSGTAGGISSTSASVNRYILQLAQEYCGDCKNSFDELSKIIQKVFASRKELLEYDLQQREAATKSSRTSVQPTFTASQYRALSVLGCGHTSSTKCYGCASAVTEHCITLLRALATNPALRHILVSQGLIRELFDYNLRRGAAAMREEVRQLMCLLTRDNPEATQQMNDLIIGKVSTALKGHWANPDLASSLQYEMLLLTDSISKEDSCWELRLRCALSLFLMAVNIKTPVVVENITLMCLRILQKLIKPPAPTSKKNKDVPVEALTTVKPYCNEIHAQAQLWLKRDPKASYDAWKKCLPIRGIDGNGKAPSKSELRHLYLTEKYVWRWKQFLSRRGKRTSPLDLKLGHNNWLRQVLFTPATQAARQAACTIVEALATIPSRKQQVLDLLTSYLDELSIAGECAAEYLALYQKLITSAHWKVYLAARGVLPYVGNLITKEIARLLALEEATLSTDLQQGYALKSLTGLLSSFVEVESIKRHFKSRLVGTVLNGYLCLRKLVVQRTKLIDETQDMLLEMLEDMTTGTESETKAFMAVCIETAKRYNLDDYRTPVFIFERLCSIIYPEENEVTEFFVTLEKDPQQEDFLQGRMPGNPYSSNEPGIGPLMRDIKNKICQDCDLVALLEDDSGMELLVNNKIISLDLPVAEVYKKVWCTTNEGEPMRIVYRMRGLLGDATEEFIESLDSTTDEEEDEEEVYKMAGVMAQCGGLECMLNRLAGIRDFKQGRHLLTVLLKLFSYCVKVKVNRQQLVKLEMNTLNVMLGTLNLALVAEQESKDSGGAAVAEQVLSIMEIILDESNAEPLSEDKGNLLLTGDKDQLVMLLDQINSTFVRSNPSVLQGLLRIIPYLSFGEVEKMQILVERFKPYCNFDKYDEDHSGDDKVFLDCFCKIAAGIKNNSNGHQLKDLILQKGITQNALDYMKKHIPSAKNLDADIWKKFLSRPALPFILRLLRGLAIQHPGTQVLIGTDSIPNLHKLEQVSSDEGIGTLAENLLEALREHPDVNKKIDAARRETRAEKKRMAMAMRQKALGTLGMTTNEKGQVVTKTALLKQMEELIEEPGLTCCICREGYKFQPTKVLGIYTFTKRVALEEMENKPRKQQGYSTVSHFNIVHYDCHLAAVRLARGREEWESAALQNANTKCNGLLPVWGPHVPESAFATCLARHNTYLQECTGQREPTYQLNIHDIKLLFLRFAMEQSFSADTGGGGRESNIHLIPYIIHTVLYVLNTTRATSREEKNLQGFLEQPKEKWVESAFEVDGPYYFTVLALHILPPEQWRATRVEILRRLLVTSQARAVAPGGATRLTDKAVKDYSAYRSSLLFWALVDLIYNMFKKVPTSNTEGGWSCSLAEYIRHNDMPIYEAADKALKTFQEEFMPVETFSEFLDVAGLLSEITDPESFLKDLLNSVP

Target	probe-labelled cysteine peptide fold change
TTLL12_Q14166_418_WGEDNHWICK (UniProt Q14166)	0.0917
TYK2_P29597_1140_CPCEVYHLMK (UniProt P29597)	-0.0795
USP34_Q70CQ2_2033_CQVADMK (UniProt Q70CQ2)	0.0209
URB2_Q14146_1380_LHNVLFSILQCHPK (UniProt Q14146)	0.199
VCPIP1_Q96JH7_940_HCTFPHLPGK (UniProt Q96JH7)	0.0492
TUBG1_P23258_316_QTNHCYIAILNIIQGEVDPTQVHK<|>TUBG2_Q9NRH3_316_QTNHCYIAILNIIQGEVDPTQVHK (UniProt Q9NRH3+P23258)	0.00794
TTF2_Q9UNY4_1118_FVCEGTVEEK (UniProt Q9UNY4)	-0.132
WAPL_Q7Z5K2_891_ALQHCEELIQQYNR (UniProt Q7Z5K2)	0.739
WWP2_O00308_186_HQPPSTNCFGGR (UniProt O00308)	-0.035
WDR26_Q9H7D7_238_CELTPLK (UniProt Q9H7D7)	-0.0356
WDHD1_O75717_781_CVELADLMTQNAVNLAIK (UniProt O75717)	0.0994
UBE2T_Q9NPD8_86_ICLDVLK (UniProt Q9NPD8)	-0.00663
TUBGCP3_Q96CW5_388_TLAALVDHCQGRK (UniProt Q96CW5)	-0.158
TRPM7_Q96QT4_1426_DQETVCSK (UniProt Q96QT4)	-0.118
WT1_P19544_385_HTGVKPFQCK (UniProt P19544)	-0.144
UBR4_Q5T4S7_4146_QAACTIVEALATIPSR (UniProt Q5T4S7)	0.0371
